# Source: the supplement of paper PMC12632987
# In all, about 4,500 sequences were measured (“median log2 fold change of GCK-ALFA target abundance (FLAG IP / Myc IP barcode read proportion)”: median about 0.078, lowest 2% from about -0.6 on). The full list was thinned out, with the lowest values kept by preference.
# B1: GBRAP_35_5569 (protein)
# chain: STDETIVEMTVNTIEALTLAVPDLDPATLETITRQVVALAREVIEDIKNNLEGLKRILEALRALLAAIRARGLDDPHLQAAAAAVEEAIRLAEKAIKEAE
# B2: GBRAP_184_5315 (protein)
# chain: EVIRRFITVETKEEAEKKLKEIKEEIKKSGKKYTVYIEVKNPTKELIDTVFEEIKKMKEEGVDADFILVVEEPVDEEMEDYIVEKAKEAGARAVIALPEE
# B3: GBRAP_11_2707 (protein)
# chain: KKEKLKEIAKLAAEAAALTEQLLKEGVDNKELQAKLTAKIKELTELVKKYADESLKKLAEIAKELWEKALADPENKEQYLKELLATLRVLEGQALLEIEE
# B4: GBRAP_52_6040 (protein)
# chain: MRERMRRLAREIVELVRAGRLEEARERIRELVETLSLEELELLGEELAELAREAEPEDLDAVMEVALMLADELEKAGYPEVFADDLEARVARAAVENLER
# B5: GBRAP_11_2896 (protein)
# chain: KKEKLKEAAELAEKAAKLLEELIKEGPDNEELRKKAEEALEKLLELAKKYLDESSVELAESALELFEKAKEDPENAKEYLEQALAYVRVLEGQVLLEIEE
# B6: GBRAP_43_5752 (protein)
# chain: MEEIIEGAVDFATLAAEDPNISEEQKLKIAKDVFEIVADEGIKLPEELSKLTRALAKSLSLEQLKELLKHLKELAEKYPELKEDFEANAKIIEEAIKKKE
# B7: GBRAP_35_5553 (protein)
# chain: DFDKEVIEMVRATAEDLLLAVDDLPVDTLITMATQIAELTLKVAKDEKENKEELKELLEATLELLDAVIEKAEKEGAPEEDIEKLRKLKKELEEALKEAE
# B8: GBRAP_160_4282 (protein)
# chain: GEKLKELAEELREDRDEILSLVDKISAEEVRTFAVTSLGSILMEAIDGELLTDEEEDELAKIIDDLEAELDALKDASPEEIRAAIEKHFDKAIELLEKAA
# B9: GBRAP_125_3047 (protein)
# chain: SLEELVEALRLLAKKLGYSEEEVEEIARLARKYGVKGTLIAILLAEGEEELAELAAKLTDEQVAEVLLELKAWLEENPDASKEEVLKKLRELLEKALAKT
# B10: GBRAP_52_5975 (protein)
# chain: MREEMRRLAEEAVALMLAGDREGARALLEEIAETKTEEEITLFMEELAELAKTATPEERDAIVEVALLAEDIWLEAGFDEALADSNVARVAAAAYAAEQA
# B11: GBRAP_128_3472 (protein)
# chain: GVEEVRKWTKEVMEKMKTADDEEFRELATELAERLLTLPLEEVEAAVEVIKEHLPELTAEKLEILAEVLREARPQATPEKAALFADVESEALLLAEELEE
# B12: GBRAP_52_5855 (protein)
# chain: SKEKMRKLAEELLKLKLAGKEEELEKKVKELVATLSEEEILELLKELAELAKKANKEEAEAIAEVAELLADEAEKAGFDEDELSYELAKVYAAAYKVLQK
# B13: GBRAP_35_5567 (protein)
# chain: SFDETTAEMMVNTIEALTEAVEDIDPETLKTITEQITKAAKKVIEEIKDNKEALEKIKKALEKLLKALEKRGLDDPNVKAAAEAVKEAIKEAEKAIKEAE
# B14: GBRAP_52_6372 (protein)
# chain: REAEARAIVDELLALAEAGDEEGVEALVREVLASGDGALQAAVLREIRRRLEARDHPDPEALLRLAAIVADEVLEAEVDSPEVWAALTALAAAALALERA
# B15: GBRAP_160_4778 (protein)
# chain: SEKVEELKKSIEEAKEEILESIDTESPEETIIVVKGETGLILAEAYELEIDNDELEDALDEIGDELIEEMKKNKNASKEELKKIVEEYTEKALKKIEELT
# B16: GBRAP_43_5750 (protein)
# chain: MEEIIEGHVDFALLAAEDPNISEEQKLKIAKDTFDILADENISLPEESSKLTEALAKSLSLEQLKELLAHLKELAKKYPELKELFDKNSKIIEEAIKKLE
# B17: GBRAP_80_6795 (protein)
# chain: AEERLKKALEEIEKLDKELAKKVKEIVEIAREMGVSTEDLADFAEAIAELLKLDKEKARELVEELKEELEELKKEGNKAEAEAAVRVYAGEALLEVEELE
# B18: GBRAP_160_4201 (protein)
# chain: SEKVEKVIRLLREETERVIAEVPELSREEVANLADVEYGSVLMEAVELGIENDEILDTIADAADEIRRFLEENRDASVEEIKRGIREITERAIEEIKKIA
# B19: GBRAP_160_4006 (protein)
# chain: SEEAEKLIKEIKEIFEELKKDIEGLTPEERLTLAKGYAGEILQLAESSKVISDEAVDKIAEILDEFLEELEKNKNAPLEYWKKLIEETLKKIEEVIKEDS
# B20: GBRAP_43_5749 (protein)
# chain: DEELVAGAVEFTLLAAEDPSISPETVLRAFKATLDLIADTGVRLEEELVAAAAAVAKRLSPEQVEALIEHIKELAAASPEVKETFEAAEEVLRAELAKRR
# B21: GBRAP_150_3886 (protein)
# chain: DLETALTIASSALDILEATIEDGPKLLEHALKLTKALVDEVKDFSEELQKLAKEALKKIEEAIKLVKAGGKPEEIKKLLEEAAKLLEELEKLLEKKIEEE
# B22: GBRAP_52_5963 (protein)
# chain: MEARMEALLDELLALRRAGDEAGAEALAREIAETLDDEELRLLGDVLVARIRASDLETAELLLDLAIMLADVLEELGRDPRLASDLLGRAAAAAYALEQA
# B23: GBRAP_83_6915 (protein)
# chain: MKEITVAAVGDHIDEAFDAAIDLKKEGVEKIIVEAIIKPEEVPRLLEAVKRALEAGVNLELEVFLEGATEEEAEEVEKKLKEIAKEAGKEVKVTVEVIEP
# B24: GBRAP_9_7146 (protein)
# chain: MEEMVEKIREVMEDAFEEVREIVPEEVKPLVDELREEALKRFEEVVADKSKTKEEIREAAKELIEEFTERVSEKVSPEIAKMVEAIGLTAKLEIEEIYEE
# B25: GBRAP_11_2904 (protein)
# chain: KKEKLEKLAELLKKAVALLKELLAKGTDDEKLHAEALKVAEEALKLAKEVLDESDVELAEEAVELLKQAKADPANAAQYVQQALAIFSVLEGQVLLKIEE
# B26: GBRAP_96_7096 (protein)
# chain: MLEEAEALVRELIAALDTDPERARALAERLLEFPVEVVTEAIVRVVKDPADAAKLAELLLELGDEKAEEVLLEAAEKAPGDISKAIIDAMQAYEEAKEAA
# B27: GBRAP_184_5075 (protein)
# chain: SVREETIRVENVEEARAKMAALAERVRDHRGDLVVLVEMPEADLEIMRAVLEGLAAILAAGYARRVTVGFDAEVTEEQVDEAVALADRLGVNVVLPLKEE
# B28: GBRAP_125_3111 (protein)
# chain: DMEEVLEALAIVLRALGFDDDEIEEALELARRYGIKGTMIAVALAEGYEEVADLLEKLTEEEVKQALLETAAAIKANPELTPEEVKELLEEVLKKLLAAS
# B29: GBRAP_160_4005 (protein)
# chain: SAEIEALIKEIEELVKETKEWMKGLSPEERLTLARGMVGEIIQLAIDSPAVSDETEDKIAEIGDETIARLEANANASLEVWEKILDDYLEKVKELLKSDE
# Molecular target: GABARAP, O95166
# Sequence (O95166 whole entry, the tested form may be a part): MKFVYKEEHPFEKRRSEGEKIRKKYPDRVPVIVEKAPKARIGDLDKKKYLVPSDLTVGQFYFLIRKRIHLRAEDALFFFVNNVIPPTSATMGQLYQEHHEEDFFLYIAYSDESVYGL
# Experiment: median log2 fold change of GCK-ALFA target abundance (FLAG IP / Myc IP barcode read proportion) (log2 ratio); each designed protein is fused to an ALFA-tag nanobody in HEK293 cells to bring the named protein to FLAG-tagged glucokinase (GCK); Myc marks an untargeted standard; higher = target protein stabilised (more abundant)
# Conditions: target protein: 3xFLAG-MCP-GCK-ALFA reporter; HEK293 landing pad (RPLP)
# Summary of the method: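 HEK293 landing-pad cells received a recombined binder library fused to the ALFA nanobody and were induced with 2 μg mL^−1 doxycycline, then transfected with a plasmid encoding a FLAG-tagged target and a Myc-tagged standard. Lysates were collected after 48 h for anti-FLAG and anti-Myc immunoprecipitation, and the circular RNA barcodes were reverse transcribed, amplified and sequenced. Target abundance for each binder is the median log2 ratio of FLAG to Myc barcode read proportions. Barcodes had to reach a proportion of at least 10^−7 in both replicates, each binder needed at least 3 barcodes per replicate, a pseudocount of 10^−6 was applied, and the two replicates were pooled.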
row,Binder,median log2 fold change
1,B1,-0.994
2,B2,0.243
3,B3,0.13
4,B4,-0.365
5,B5,0.203
6,B6,0.108
7,B7,-0.742
8,B8,-0.356
9,B9,-0.274
10,B10,0.107
11,B11,0.00124
12,B12,-0.0898
13,B13,0.378
14,B14,-0.638
15,B15,0.139
16,B16,0.475
17,B17,0.0713
18,B18,-0.204
19,B19,-0.00151
20,B20,0.142
21,B21,0.00752
22,B22,-0.635
23,B23,0.19
24,B24,0.209
25,B25,0.354
26,B26,0.123
27,B27,0.0908
28,B28,-0.903
29,B29,0.201
